12-LOX inh: blocks human arachidonate 12S-lipoxygenase; purified 12hLO, xylenol orange hydroperoxide absorbance; Potency, µM (top dose mostly 108 µM), inactives show at the highest dose activity change, negative = inhibition, usual class: inhibitors; 580,000 tested, 1.1% active; AID 1671190
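Purified human 12hLO (150 nM final) in 25 mM Hepes, 0.01% Triton X-100, pH 7.0 was preincubated 15 min at room temperature with compound. Then 40 uM arachidonic acid was added, 30 min. Hydroperoxide was read by Fe-XO absorbance ratio 573/405 nm.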
VDR inh: vitamin D3 receptor (human) inhibition; P11473; VDR-SRC2-3 peptide fluorescence polarization, 2 h; Potency, µM, for the others: max response, negative = inhibition, actives largely listed as inhibitors; 400,000 tested, 0.93% active
Target sequence (P11473 whole entry, looked up): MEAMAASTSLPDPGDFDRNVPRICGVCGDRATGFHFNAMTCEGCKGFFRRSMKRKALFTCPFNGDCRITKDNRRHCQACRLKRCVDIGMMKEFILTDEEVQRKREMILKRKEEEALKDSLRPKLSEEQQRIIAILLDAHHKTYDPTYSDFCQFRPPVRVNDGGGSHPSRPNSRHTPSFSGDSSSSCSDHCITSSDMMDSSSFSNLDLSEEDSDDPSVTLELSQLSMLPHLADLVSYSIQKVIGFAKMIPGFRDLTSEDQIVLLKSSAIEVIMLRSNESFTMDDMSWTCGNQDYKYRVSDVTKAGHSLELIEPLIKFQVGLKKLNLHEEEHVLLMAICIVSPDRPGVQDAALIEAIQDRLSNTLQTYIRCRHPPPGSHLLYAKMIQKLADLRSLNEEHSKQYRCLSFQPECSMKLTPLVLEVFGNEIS
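VDR–SRC2-3 interaction, FP format. Cmpds 23 nl via pintool, brief spin, 2 h ambient incubation.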
Sfp inh: inhibitors of Bacillus subtilis Sfp phosphopantetheinyl transferase | Q9F4F7 | Potency, µM, without a hit: largest response in the series, negative = inhibition, most hits filed as inhibitors | 310,000 tested, 3.5% active | Biochemical Sfp PPTase activity, qHTS;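 further: the enzyme is Sfp with the accession as filed and its product quenches rhodamine fluorescence; 0% = enzyme reaction without inhibitor and -100% = no enzyme wells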
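Buffer: 50 mM Hepes-Na pH 7.6, 10 mM MgCl2, 0.01% Nonidet P-40, 0.01% BSA. Enzyme 15 nM, pre-exposed to compound 15 min; substrates then added and fluorescence change tracked over 30 min.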
PLK1 PBD block: inhibitors of human PLK1 polo-box domain binding; AID 720504; 360,000 tested, 2.8% active; Potency, µM, for inactives: max response, negative = inhibition, most hits filed as inhibitors; Plk1 PBD binding of FITC phosphopeptide, fluorescence polarization; further: series mostly up to about 57 µM; nearly all actives have a fitted effect of over 65% in size
The depositor's hits bear a star; i = inactive; ? = inconclusive; . = not tested or not shown; [ ] = remark or other dose. In the library only some 4.2% were active in any assay of this set; here they are far more common. The call rests on the fitted dose curve; in most records, active means well fitted curve in the direction sought with a large enough effect; inconclusive means small, poorly fitted or top-dose-only effect, or another doubt; inactive means no such curve, though single readings can be large; an effect the other way counts as inactive or inconclusive. Unless noted, on the % scale 0 is the no-effect control and ±100 the full control effect; potency means the concentration at half of the fitted maximal effect.

SMILES	12-LOX inh	VDR inh	Sfp inh	PLK1 PBD block
Cn1c(=O)c2c(ncn2CC(=O)N2CCN(c3ccc(F)cc3)CC2)n(C)c1=O	0.0%	-14.7%	13.0%	26.7µM*
CCOC(=O)Cc1nnc(NC(=O)c2ccccc2OCC)s1	6.1%	19.9%	12.8%	-1.2%
c1cc2c(cc1C1CCCCC1)c1c3n2CCN=C3CCC1	?	-8.6%	79.4µM*	?
Cc1ccc2nc(-c3ccco3)c(Cc3ccccc3)n2c1	?	.	.	-14.2%
C=C(C)Cn1c(SCC(=O)OC)nc2c1c(=O)[nH]c(=O)n2C	-5.2%	.	.	.
Cc1ccc(NC(=O)CN2CCOCC2)c(Br)c1	9.7%	-2.9%	15.6%	-17.2%
Cc1ccc(S(=O)(=O)NCC23C=CC(O2)C2C(=O)N(c4ccccc4)C(=O)C23)cc1 (stereo not given)	18.9%	6.5%	28.2µM*	-4.9%
Cc1ccc(-c2ccc(C(=O)Nc3cccc(F)c3)o2)c2ccccc12	?	-29.9%	70.8µM*	-2.1%
C=CCOC(=O)c1cc(-c2ccc(/C=C3\C(=O)NC(=O)C(C#N)=C3C)o2)ccc1Cl	7.08µM*	25.1µM*	50.1µM*	5.97µM*
CSc1ncc(Cl)c(C(=O)C(C#N)c2nc3c(C)cc(C)cc3c(=O)[nH]2)n1 (stereo not given)	-21.2%[57.4 µM]	?	-9.3%	21.2µM*
O=C(Nc1nccs1)c1cc(-c2ccccc2)nc2ccccc12	-18.0%	-0.5%	0.9%	-2.9%
CCCCCNC(=O)c1ccc2c(=O)n(CCCN3CCCC3=O)c(=S)[nH]c2c1	0.0%	-7.9%	-14.3%	-10.5%
Cc1[nH]nc(C(=O)N[C@@H]2COCC[C@@H]2OCc2ccccc2)c1Cl	37.3%	.	.	.
Cc1ccc(C2C(C(=O)c3cc4ccccc4o3)=C(O)C(=O)N2CCN2CCOCC2)o1 (stereo not given)	?	0.9%	50.1µM*	-24.2%
N#Cc1ccccc1NCc1ccccc1	63.1%	-14.6%	2.6%	-11.4%
COc1ccnc(CSC(N)=Nc2ccc(F)cc2)c1	?	?	22.4µM*	?
O=Cc1ccnc2ccccc12	-1.0%	.	.	.
CCOC(=O)CNc1nc(Cl)c(C#N)s1	-10.5%	10.2%	4.9%	-9.2%
C#CCN1C(=O)S/C(=C\c2ccc(-c3ccc(C(=O)O)cc3C)o2)C1=O	11.3%	-12.2%	-29.8%	?
Cn1cccc1C(=O)NC(=O)COC(=O)c1cc(S(=O)(=O)N2CCCCC2)ccc1Cl	-3.3%	-11.2%	0.3%	21.2µM*
COc1ccc(C(=O)/C=C/c2ccccc2)cc1	.	25.1µM*	-13.1%	.
O=C(N/N=C/c1ccncc1)C12CC3CC(CC(C3)C1)C2	i	-14.9%	16.9%	37.7µM*
CC(C)c1ccc(O)c(N)c1	?	-5.7%	11.2µM*	1.1%
Cc1cccc(Cn2c(=O)n(-c3ccc(CC(=O)NCc4ccco4)cc3)c(=O)c3sccc32)c1	-5.9%[57.4 µM]	-10.9%	22.4µM*	-18.2%
CC(=O)N1CCc2cc(S(=O)(=O)NCCC(=O)Nc3cc(C)cc(C)c3)ccc21	-24.6%	-6.5%	7.9%	-10.7%
SMILES	12-LOX inh	VDR inh	Sfp inh	PLK1 PBD block
Cc1noc(NS(=O)(=O)c2ccc(NC(=O)c3nn(-c4ccc(F)cc4)ccc3=O)cc2)c1C	-20.9%	4.0%	19.1%	-2.6%
Cc1ccc(C2CC(c3ccc(F)cc3)Nc3nc(N)nn32)cc1 (stereo not given)	6.3%[57.4 µM]	-18.8%	-0.6%	26.7µM*
CCc1ccc(C(C)NC(=S)NCc2ccc(F)cc2)cc1 (stereo not given)	44.7µM*	-8.9%	19.4%	-3.5%
C/C(=N\NC(=S)NCCc1ccccc1)c1ccc(Cl)cc1	35.5µM*	-19.1%	1.3%	3.4%
Cc1ccc(NC(=O)c2nc(S(C)(=O)=O)ncc2N(Cc2ccco2)Cc2cccs2)c(C)c1	-5.9%	-17.9%	.	.
O=C(COc1ccc(Br)cc1)Nc1nnc(C2CC2)s1	66.6%	-6.3%	.	-12.9%
COC(=O)C1=C(C(=O)OC)C2(OC1c1cccc(F)c1)C(=O)c1ccccc1C2=O (stereo not given)	?	8.5%	79.4µM*	-15.6%
CCOc1ccc(NC(=O)Cn2nc3c(cc2=O)CC(C)CC3)cc1 (stereo not given)	-9.7%	6.3%	.	.

Screens: PubChem BioAssay, National Center for Advancing Translational Sciences (NCATS)
